Source: PubChem (National Center for Advancing Translational Sciences (NCATS))
This is a sample that favours compounds with a hit; in the whole collection about 20% have one here.
HCMV antiviral: qHTS Assay for inhibitors of the human cytomegalovirus (HCMV); HFF cells, HCMV-luciferase reporter, 72 h; stronger effect = lower value; activity change, negative = inhibition, % at 57.5 µM; 4.5% of 410,000 active; in the data active means activity change below about -60%; inconclusive means no clear call, values can overlap the other calls; inactive means above about -39%; further: on the % scale 0 is the no-effect control and ±100 the full control effect
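Inhibition of viral replication was scored as loss of reporter luminescence in HFFs infected with HCMV-luciferase (MOI 1 PFU/cell) for 72 h; compounds tested at 2 doses, normalized to buffer and Salinomycin controls.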
Pf growth 96h: Primary qHTS for delayed death inhibitors of the malarial parasite plastid, 96 hour incubation; P. falciparum luciferase reporter growth, 96 h; Potency, µM (highest dose often 28.7 µM), for the others: top-dose activity change, negative = inhibition, actives largely listed as inhibitors; 6.9% of 320,000 active; AID 504834, 2011; further: potency means the concentration at half of the fitted maximal effect; on the % scale 0 is the no-effect control and ±100 the full control effect
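Parasite growth measured via integrated firefly luciferase reporter in P. falciparum. Infected erythrocytes at 2% hematocrit, 0.05% parasitemia final were treated 96 hours at 37 C under 5% CO2, and luminescence was read.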
Pf growth 48h: Primary qHTS for delayed death inhibitors of the malarial parasite plastid, 48 hour incubation; P. falciparum luciferase growth in erythrocytes, 48 h; Potency, µM (titrated, usually from 28.7 µM), for inactives: top-dose activity change, negative = inhibition, actives largely listed as inhibitors; 5.9% of 310,000 active; AID 504832, 2011; further: potency means the concentration at half of the fitted maximal effect; on the % scale 0 is the no-effect control and ±100 the full control effect
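In quantitative HTS format, infected erythrocytes bearing luciferase-reporter parasites were treated for a single generation at 37 C. Luminescence after adding detection reagent served as the growth measure.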
Shiga toxin inh: A qHTS for Small Molecule Inhibitors of Shiga Toxin; AID 2315, 2010; 9.2% of 290,000 active; Vero cells, Shiga toxin protein synthesis inhibition reporter; inhibition, % at 38.7 µM; in the data active means inhibition mostly above about 28%, no sharp cut-off; inactive means mostly below about 43%; further: 0% is about no effect
Cycloheximide cs: Cycloheximide Counterscreen for Small Molecule Inhibitors of Shiga Toxin. cell reporter, cycloheximide protein synthesis inhibition counterscreen. max response, %. 12% of 300,000 active. AID 2314, 2010; in the data active means max response mostly above about 13%, no sharp cut-off; inactive means mostly below about 14%; further: read at 38.3 µM for the half of the compounds with a filed dose; 0% is about no effect
Active calls of the source: *; [ ] = remark or other dose. Unless noted, the call rests on the fitted dose curve; in most records, active means well fitted inhibition curve with a large enough effect; inconclusive means small, poorly fitted or top-dose-only effect, or another doubt; inactive means no such curve, though single readings can be large or run the other way.

How did CCN1CCN(C(=O)c2cc3ccc(OC)cc3[nH]2)CC1 do in these assays?
HCMV antiviral: 122; Pf growth 96h: 130%; Pf growth 48h: 99%; Shiga toxin inh: 60*; Cycloheximide cs: 31*

What do the screens show for `CC(OC(=O)c1ccc(C#N)cc1)C(=O)Nc1ccc(Cl)cn1` (configuration not stated)?
HCMV antiviral: 3; Pf growth 96h: 3%; Pf growth 48h: inconclusive

Results for CN(/N=C/c1cccnc1)c1cnc2ccccc2n1 ?
HCMV antiviral: 233; Pf growth 96h: -8%; Pf growth 48h: 295%; Shiga toxin inh: 64*; Cycloheximide cs: 47*

Results for C=CCOc1cc(OC)c(OC)c(OC)c1 ?
HCMV antiviral: -35; Pf growth 96h: -1%; Pf growth 48h: 17%; Shiga toxin inh: -2; Cycloheximide cs: -1

Results for CCOc1ccc(NC(=O)c2cccc(OC(=S)N3CCOCC3)c2)cc1 ?
HCMV antiviral: -68*; Pf growth 96h: 2%; Pf growth 48h: inconclusive; Shiga toxin inh: 5; Cycloheximide cs: 11*

Results for Cc1ccc(-n2ncc(Cl)c2C(=O)NC2CC2)cc1 ?
HCMV antiviral: 8; Pf growth 96h: 233%; Pf growth 48h: 296%; Shiga toxin inh: 93*; Cycloheximide cs: 49*

What do the screens show for `CCCCn1nc(C(=O)NC2CCCCCC2)c2ccccc2c1=O`?
HCMV antiviral: -25

What do the screens show for `Cc1ccc(NC(=O)C2(C)CCN2C(=O)Cc2ccc(-c3ccccc3)cc2)cc1` (configuration not stated)?
HCMV antiviral: -63*

How did CN(Cc1ccccc1)C(=O)c1nc2ccccn2c1CN1CCCC1c1nccs1 (configuration not stated) do in these assays?
HCMV antiviral: -5; Pf growth 96h: inconclusive; Pf growth 48h: 6.6µM*; Shiga toxin inh: -15; Cycloheximide cs: 15
